# Only a sample is shown.
# aSyn 5UTR act = Activators working through SNCA 5'UTR binding (MLPCN); alpha-synuclein 5'UTR reporter, activators screen; activity score, % (tested at 7.5 µM), hits read low; 7.1% of 300,000 active; AID 1814; in the data active = activity score below about -60%
# * marks the source's active call; other numbers are inactive results.
SMILES,aSyn 5UTR act
CC1CN(C(=O)Nc2ccc3snnc3c2)c2ccccc21 (configuration not stated),-67.0*
O=C(Nc1ccc(F)cc1)/C(Cl)=C/c1ccccc1,-258.0*
Cc1ccc(C(=O)Nc2nc3ccccc3c(=O)s2)cc1,-189.9*
O=C(NCC(=O)N1CCCCC1)c1ccc(Cl)cc1Cl,-117.0*
O=C(Nc1cccc(C(=O)O)c1)/C(=C\c1ccc2c(c1)OCO2)NC(=O)c1ccc(Br)o1,-67.9*
Oc1ccc(-c2csc(Nc3ccccn3)n2)c(O)c1,-133.9*
C/C(=N\Nc1cccc(Cl)c1)c1ccncc1,-116.7*
Cc1nnc(NC(=O)c2csc3c2CCCC3)s1,-99.5*
COc1ccc(C(NC(C)=O)c2cc(Cl)c3cccnc3c2O)cc1 (configuration not stated),75.9
CCn1c(SCC(=O)Nc2ccc(C)cc2)nc(O)cc1=O,-70.6*
Cc1cccc(NC(=S)N/C(=N/S(=O)(=O)c2ccccc2)c2ccccc2)c1,-103.4*
Clc1ccc(Nc2ccc(NCc3ccccc3)nn2)cc1,-72.4*
CSc1nnc(NC(=O)c2ccc3c(c2)OCO3)s1,81.4
O=C(Sc1cccc2cccnc12)c1ccccc1Br,-241.6*
Cc1ccc(S(=O)(=O)N/N=c2\sc3ccccc3n2C)cc1,-115.2*
Cc1ccc(Oc2nn[nH]n2)cc1,-77.5*
O=C1/C(=C/c2ccco2)CCc2ccccc21,-139.9*
N#Cc1ccsc1NC(=O)COC(=O)c1cc2ccccc2cc1O,-178.1*
O=C1CCCC/C1=C/Nc1ccc(C(=O)O)cc1,-72.3*
Cc1ccccc1CNC(=O)Nc1ccc(Cl)cc1,-110.2*
COc1ccccc1-c1ccc(NC2CCCCC2)nn1,-140.2*
Nn1c(SCC(=O)Nc2ccc(F)cc2F)nnc1-c1cccnc1,-88.6*
c1ccc(NCC2OCc3ccccc3CO2)cc1,-147.0*
Cc1ccc2c(c1)sc1nc(=O)n(-c3ccccc3)c(=O)n12,-68.4*
CC(C)c1ccc2c(c1)C(N1CCNCC1)Cc1ccc(F)cc1S2 (configuration not stated),74.8
SMILES,aSyn 5UTR act
O=C(COn1nnc2ccccc21)NCC1CCCCC1,-78.1*
CN(C(=O)COC(=O)c1cc(-c2ccc(Cl)s2)nc2ccccc12)C1CCS(=O)(=O)C1 (configuration not stated),-82.1*
CCCN1CCc2c(sc(NC(=S)NC(=O)c3ccccc3)c2C#N)C1,-139.6*
C/C(=N/NC(=O)c1cccs1)c1cccs1,-81.7*
COc1ccc(C(=O)Nc2ccc(/C(C)=N/NC(=O)c3ccncc3)cc2)cc1,-107.6*
COC(=O)c1ccc(N)c(N=CC2=C(O)CC(C)(C)CC2=O)c1,-171.9*
C#CC[N+](C)(C)CCCCCCCCC,65.0
C=CCc1c(C)nc(SC)nc1Nc1ccc(C(C)=O)cc1,-75.9*
Fc1ccccc1C1CCN(Cc2nc(CC3CC3)no2)C1 (configuration not stated),-81.5*
COc1ccc(NC(=O)c2nc(S(=O)(=O)Cc3cccc(C)c3)ncc2Cl)c(OC)c1,82.4
Cc1ccc2nc(Cc3ccc(N)cc3)oc2c1,-108.4*
O=C(/C=C/c1ccc2c(c1)OCCCO2)c1ccc2ccccc2c1O,-157.8*
CC(=O)c1cnc2cc(-c3cccc(Br)c3)nn2c1C,-212.5*
CC#CC(=O)N1CCC(CCc2ccccc2)(C(=O)OCC)CC1,46.7
Cc1cc(-c2nnc(SCC(=O)Nc3ccccc3C(F)(F)F)o2)c(C)n1-c1ccccc1,-68.7*
COc1ccc(/C=N/N=C(\N)c2nonc2N)cc1,-111.0*
Cc1ccc(NC(=O)c2ccc(CSc3nnnn3C)cc2)cc1,-165.1*
Cc1ccccc1NC(=O)C(=O)c1cn(C)c2ccccc12,-132.7*
CN(C)S(=O)(=O)c1ccc(C(=O)Nc2nc(-c3cc4ccccc4o3)cs2)cc1,-136.9*
Cn1cc(Cl)c(C(=O)Nc2cccc(Cl)c2Cl)n1,-155.5*
CSc1ccc(C2c3[nH]c4ccccc4c3CCN2C(=O)c2cc(C)n(C)n2)cc1 (configuration not stated),-287.0*
CC(C)c1ccc(NC(=O)CSc2ncccc2C(=O)Oc2cccc([N+](=O)[O-])c2)cc1,-115.0*
C(/C=C/c1ccco1)=N/N1CCN(c2ccccc2)CC1,-189.0*
O=[N+]([O-])c1ccccc1S(=O)(=O)Oc1ccccc1/C=N/n1cnnc1,-79.4*
O=C(Cc1c(Cl)cccc1Cl)OCc1ccccn1,-123.8*
SMILES,aSyn 5UTR act
NNc1nc2c(-c3cccc(C(F)(F)F)c3)nnn2c2ccccc12,-70.9*
N/C(=N\OC(=O)c1ccccc1Br)c1cccc([N+](=O)[O-])c1,-77.0*
COC(=O)c1ccc(CSc2nc(N)cc(N)n2)cc1,-66.4*
COc1cc(OC)cc(-c2nc3cc(C)ccc3o2)c1,-215.8*
COc1ccc(Nc2cc(Nc3cccc(OC)c3)ncn2)cc1,-80.0*
Cc1ccc(NC(=O)NC2=NN(c3ccccc3)C(=O)/C2=C2/CCCN2C)cc1,-62.7*
CC(=O)c1ccc(-n2c(CCC(=O)O)ccc2-c2cccs2)cc1,-98.7*
CC(=O)Nc1sc(N/N=C\c2ccccc2)nc1-c1cccs1,-113.9*
COc1ccc(NC(=S)N2CCC(c3ccccc3)C2)cc1 (configuration not stated),-169.2*
CC(C)(C)c1cc(NCCCn2ccnc2)n2ncc(-c3ccccc3)c2n1,-149.1*
